The nature of assay [1]: qHTS assay to identify small molecule agonists of the peroxisome proliferator-activated receptor delta (PPARd) signaling pathway - cell viability counter screen (AID 743211). Further: nearly all actives have a fitted effect of over 55% in size. Further: potency means the concentration at half of the fitted maximal effect. An outline of the steps:
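Counter screen for cytotoxicity run in parallel with the PPARd reporter screen. Beta-lactamase reporter HEK293H cells exposed to compounds 17 h; ATP-based CellTiter-Glo luminescence quantified viability.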
(Quantitative high-throughput screening tests each substance at several concentrations.)

The target in assay [2] is Peroxisome proliferator-activated receptor delta (Homo sapiens) (UniProt Q03181). The experiment in a line: qHTS assay to identify small molecule agonists of the peroxisome proliferator-activated receptor delta (PPARd) signaling pathway (AID 743212; calls by dose curve;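 further: HEK293H cells with PPARd UAS beta-lactamase reporter GeneBLAzer system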). An outline of the steps:
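Beta-lactamase reporter readout: a ratiometric FRET signal from the LiveBLAzer substrate after 2 h at room temperature. Compound exposure at 37 °C in PPARδ-bla HEK293H cells driven by an upstream activator sequence.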

The nature of assay [3]: qHTS assay to identify small molecule antagonists of the peroxisome proliferator-activated receptor delta (PPARd) signaling pathway - cell viability counter screen (AID 743213). Further: nearly all actives have a fitted effect of over 50% in size. Further: potency means the concentration at half of the fitted maximal effect. An outline of the steps:
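HEK293H cells with the PPARd UAS-bla reporter, co-treated 17 h at 37 C with compounds and L165041 (300 nM final), were lysed with CellTiter-Glo. Luminescence indicated viable cell content.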

Assay [4] is described as follows: qHTS assay to identify small molecule agonists of the farnesoid-X-receptor (FXR) signaling pathway - cell viability counter screen (AID 743218). Further: nearly all actives have a fitted effect of over 45% in size. Put shortly:
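Viability of FXR-bla HEK 293T cells is measured by ATP-based CellTiter-Glo luminescence following 16 h compound treatment at 37 C and a prior 2 h room-temperature beta-lactamase substrate step.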

The target of assay [5] is Bile acid receptor (Homo sapiens) (UniProt Q96RI1). The experiment in a line: qHTS assay to identify small molecule agonists of the farnesoid-X-receptor (FXR) signaling pathway (AID 743220; active means well fitted activation curve with a large enough effect in the signal ratio in the repeat runs, not every such curve was filed as active; the % refers to the signal ratio). Put shortly:
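FXR-UAS-bla HEK 293T cells carrying a UAS-driven beta-lactamase reporter were plated for 5 h at 37C/5% CO2, then exposed to DMSO-dissolved Tox21 10K compounds for 16 h at 37C. A LiveBLAzer B/G FRET substrate was loaded for 2 h at room temperature before fluorescence reading.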

Assay [6] is described as follows: qHTS assay to identify small molecule antagonists of the farnesoid-X-receptor (FXR) signaling pathway - cell viability counter screen (AID 743221; active means well fitted cell-killing curve with a large enough effect in the repeat runs, not every such curve was filed as active; further: nearly all actives have a fitted effect of over 50% in size; further: potency means the concentration at half of the fitted maximal effect). Put shortly:
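Multiplexed counter screen: viability of FXR-bla HEK 293T cells under agonist stimulation by chenodeoxycholic acid (50 uM, final) and test compound for 16 h at 37 C, measured by CellTiter-Glo luminescence in the reporter wells.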

The target of assay [7] is Vitamin D3 receptor (Homo sapiens) (UniProt P11473). The experiment in a line: qHTS assay to identify small molecule agonists of the vitamin D receptor (VDR) signaling pathway (AID 743222; calls by dose curve). Put shortly: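 Fluorescence from cleaved LiveBLAzer B/G FRET substrate served as readout. VDR-bla cells had been treated 16 h at 37C with test compounds in DMSO, following a 4 h settling period, and substrate was loaded for 2 h at RT.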

A short description of assay [8]: qHTS assay to identify small molecule agonists of the vitamin D receptor (VDR) signaling pathway - cell viability counter screen (AID 743224). Further: nearly all actives have a fitted effect of over 50% in size. Further: potency means the concentration at half of the fitted maximal effect. An outline of the steps:
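Compounds were pin-transferred onto VDR-bla cells plated 4 h earlier; following 16 h incubation at 37C, cell viability was quantified by CellTiter-Glo luminescence after 30 min at room temperature.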

Assay [9] in a line: qHTS assay to identify small molecule antagonists of the vitamin D receptor (VDR) signaling pathway - cell viability counter screen (AID 743225). Further: nearly all actives have a fitted effect of over 50% in size. Further: potency means the concentration at half of the fitted maximal effect. Put shortly:
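HEK293T VDR-bla; cpd + 1a,25-(OH)2D3 3 nM final, 16 h 37C/5% CO2; B/G FRET substrate 2 h RT; then CellTiter-Glo 30 min RT, luminescence.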

The nature of assay [10]: qHTS assay to identify small molecule agonists of the NFkB signaling pathway - cell viability counter screen (AID 1159515; calls by dose curve; further: series mostly up to about 61 µM; nearly all actives have a fitted effect of over 55% in size). An outline of the steps: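 Parallel cytotoxicity counter screen in ME-180 cells carrying an NFkB-response-element beta-lactamase reporter, 2,000 cells/well. Compound exposure lasted 5 hr at 37 C, 5% CO2. Cell viability was quantified by CellTiter-Glo luminescence.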

Assay [11] is described as follows: qHTS assay to identify small molecule agonists of the endoplasmic reticulum stress response signaling pathway (AID 1159516; active means well fitted activation curve with a large enough effect in the signal ratio in the repeat runs, not every such curve was filed as active; the % refers to the signal ratio; further: potency means the concentration at half of the fitted maximal effect). An outline of the steps:
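Using a HeLa line with an ESRE-driven beta-lactamase gene, agonist activity was measured by FRET substrate fluorescence (460 and 530 nm emission) after cells were treated with compounds for 5 hr at 37 C and 5% CO2.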

Assay [12] can be described thus: qHTS assay to identify small molecule agonists of the endoplasmic reticulum stress response signaling pathway - cell viability counter screen (AID 1159517; calls by dose curve). Put shortly: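 ESRE-bla HeLa cells (1,500/well) were plated overnight at 37 C and exposed to compounds for 5 hr. After the 2 hr beta-lactamase substrate read, CellTiter-Glo went into the same wells, and luminescence was read after 30 min at room temperature.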

Assay [13] can be described thus: qHTS assay to identify small molecule antagonists of the retinoid-related orphan receptor gamma (ROR-gamma) signaling pathway - cell viability counter screen (AID 1159520). Further: nearly all actives have a fitted effect of over 50% in size. Put shortly: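 Cytotoxicity was read from cellular ATP (CellTiter-Glo luminescence) after 16 hr at 37 C with 1 uM doxycycline induction. The inducer was added 2 hr after compound transfer to Tet-on ROR gamma CHO cells.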

Assay [14] concerns the target Nuclear receptor ROR-gamma (Homo sapiens) (UniProt P51449). The experiment in a line: qHTS assay to identify small molecule antagonists of the retinoid-related orphan receptor gamma (ROR-gamma) signaling pathway (AID 1159521; further: nearly all actives have a fitted effect of over 50% in size; further: potency means the concentration at half of the fitted maximal effect). Put shortly:
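Cells were plated, rested 4 h at 37 C, exposed to compounds for 2 h, then given 1 uM final doxycycline hyclate to induce RORγ expression. After 16 h, ONE-Glo luminescence from the ROR response element reporter was measured.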

Assay [15] can be described thus: qHTS assay to identify small molecule agonists of the AP-1 signaling pathway - cell viability counter screen (AID 1159525; calls by dose curve; further: nearly all actives have a fitted effect of over 55% in size). An outline of the steps:
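Intracellular ATP by Cell Titer Glo luminescence (30 min, RT) in the same ME-180 AP-1-bla wells after the 5 h compound exposure at 37 °C. Normalised to tetra n-octyl ammonium bromide and DMSO controls.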

Assay [16] can be described thus: qHTS assay to identify small molecule agonists of the AP-1 signaling pathway (AID 1159526; calls by dose curve).
Assay [17] addresses Vitamin D3 receptor (Homo sapiens) (UniProt P11473). The experiment in a line: qHTS assay to identify small molecule antagonists of the vitamin D receptor (VDR) signaling pathway (AID 743223; active means well fitted inhibition curve with a large enough effect in the signal ratio in the repeat runs, not every such curve was filed as active; the % refers to the signal ratio). An outline of the steps:
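Cells carrying a VDR-driven beta-lactamase reporter (VDR-bla) were co-treated with compound and 3 nM final 1alpha,25-dihydroxyvitamin D3 for 16 h at 37C; reporter activity was measured as FRET substrate fluorescence after 2 h at room temperature.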

Assay [18] concerns the target Retinoic acid receptor RXR-alpha (Homo sapiens) (UniProt P19793). The experiment in a line: qHTS assay to identify small molecule agonists of the RXR signaling pathway (AID 1159527; calls by dose curve; further: nearly all actives have a fitted effect of over 35% in size; further: potency means the concentration at half of the fitted maximal effect). Put shortly: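 Cells plated at 2,000/well, rested 5 hr at 37 C, pin-dosed with DMSO compound solutions, incubated 16 hr, then loaded with B/G FRET substrate for 2 hr at RT before dual-emission fluorescence reading.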

The target in assay [19] is Peroxisome proliferator-activated receptor delta (Homo sapiens) (UniProt Q03181). The experiment in a line: qHTS assay to identify small molecule antagonists of the peroxisome proliferator-activated receptor delta (PPARd) signaling pathway (AID 743215; active means well fitted inhibition curve with a large enough effect in the signal ratio in the repeat runs, not every such curve was filed as active; the % refers to the signal ratio;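 further: cells stimulated with agonist L165041 at 300 nM final during compound exposure; series mostly up to about 62 µM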). Put shortly:
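Plated HEK293H PPARd-bla cells rested 5 h at 37 C and 5% CO2. Compound, then agonist L165041 at 300 nM final, was added; 17 h at 37 C followed. Substrate loading, 2 h room temperature, fluorescence measured.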

Assay [20] concerns the target Bile acid receptor (Homo sapiens) (UniProt Q96RI1). The experiment in a line: qHTS assay to identify small molecule antagonists of the farnesoid-X-receptor (FXR) signaling pathway (AID 743217; active means well fitted inhibition curve with a large enough effect in the signal ratio in the repeat runs, not every such curve was filed as active; the % refers to the signal ratio). Put shortly:
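Screen of the Tox21 10K library in quantitative HTS format using FXR-UAS-bla HEK 293T reporter cells. Agonist chenodeoxycholic acid, 50 uM final, added with compounds; 16 h incubation at 37 °C; beta-lactamase FRET fluorescence measured.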

Results filed as inconclusive are left out. A number with no mark means an inactive call. Active and inactive are the calls of the source. Unless noted, the call rests on the fitted dose curve; in most records, active means well fitted curve in the direction sought with a large enough effect in the repeat runs; inconclusive means weak or mixed curves; inactive means no such curve, though single readings can be large; an effect the other way counts as inactive or inconclusive.

Our source for the Potency and outcome values is PubChem BioAssay (Tox21).

Sequence of Retinoic acid receptor RXR-alpha (Homo sapiens) (P19793 whole entry, looked up): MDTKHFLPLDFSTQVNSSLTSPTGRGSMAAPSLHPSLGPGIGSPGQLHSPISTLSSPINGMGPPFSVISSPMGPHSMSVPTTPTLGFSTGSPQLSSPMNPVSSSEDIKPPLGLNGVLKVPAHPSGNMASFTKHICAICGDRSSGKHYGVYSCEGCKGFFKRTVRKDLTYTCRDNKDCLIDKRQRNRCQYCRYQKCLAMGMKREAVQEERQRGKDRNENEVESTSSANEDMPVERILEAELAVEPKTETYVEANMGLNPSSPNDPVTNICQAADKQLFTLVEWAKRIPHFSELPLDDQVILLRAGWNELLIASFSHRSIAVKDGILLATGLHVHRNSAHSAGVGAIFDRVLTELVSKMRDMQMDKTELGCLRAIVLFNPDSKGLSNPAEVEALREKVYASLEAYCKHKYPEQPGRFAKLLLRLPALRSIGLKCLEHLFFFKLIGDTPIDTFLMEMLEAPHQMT
Sequence of Vitamin D3 receptor (Homo sapiens) (P11473 whole entry, looked up): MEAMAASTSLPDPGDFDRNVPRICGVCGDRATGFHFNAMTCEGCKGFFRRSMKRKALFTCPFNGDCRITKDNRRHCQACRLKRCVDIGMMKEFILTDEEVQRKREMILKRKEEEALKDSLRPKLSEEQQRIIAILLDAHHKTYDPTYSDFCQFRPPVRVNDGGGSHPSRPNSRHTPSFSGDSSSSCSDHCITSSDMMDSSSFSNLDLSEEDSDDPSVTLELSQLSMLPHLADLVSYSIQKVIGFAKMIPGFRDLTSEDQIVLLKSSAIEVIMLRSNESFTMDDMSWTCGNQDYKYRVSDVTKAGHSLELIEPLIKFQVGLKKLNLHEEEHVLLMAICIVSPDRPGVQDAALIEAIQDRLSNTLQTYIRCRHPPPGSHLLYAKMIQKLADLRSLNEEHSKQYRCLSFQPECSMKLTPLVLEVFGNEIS
Sequence of Bile acid receptor (Homo sapiens) (Q96RI1 whole entry, looked up): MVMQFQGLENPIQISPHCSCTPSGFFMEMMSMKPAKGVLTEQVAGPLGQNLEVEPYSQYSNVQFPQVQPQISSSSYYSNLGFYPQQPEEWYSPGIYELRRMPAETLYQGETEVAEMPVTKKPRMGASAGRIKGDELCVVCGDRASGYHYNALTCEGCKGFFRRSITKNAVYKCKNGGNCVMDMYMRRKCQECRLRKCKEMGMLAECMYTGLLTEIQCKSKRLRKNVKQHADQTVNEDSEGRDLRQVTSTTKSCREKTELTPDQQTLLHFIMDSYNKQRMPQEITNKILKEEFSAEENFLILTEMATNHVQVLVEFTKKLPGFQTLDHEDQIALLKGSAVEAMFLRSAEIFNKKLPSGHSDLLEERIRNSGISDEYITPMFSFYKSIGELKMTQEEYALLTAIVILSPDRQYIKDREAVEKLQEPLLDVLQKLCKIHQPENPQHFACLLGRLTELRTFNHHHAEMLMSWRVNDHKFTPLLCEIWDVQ
Sequence of Peroxisome proliferator-activated receptor delta (Homo sapiens) (Q03181 whole entry, looked up): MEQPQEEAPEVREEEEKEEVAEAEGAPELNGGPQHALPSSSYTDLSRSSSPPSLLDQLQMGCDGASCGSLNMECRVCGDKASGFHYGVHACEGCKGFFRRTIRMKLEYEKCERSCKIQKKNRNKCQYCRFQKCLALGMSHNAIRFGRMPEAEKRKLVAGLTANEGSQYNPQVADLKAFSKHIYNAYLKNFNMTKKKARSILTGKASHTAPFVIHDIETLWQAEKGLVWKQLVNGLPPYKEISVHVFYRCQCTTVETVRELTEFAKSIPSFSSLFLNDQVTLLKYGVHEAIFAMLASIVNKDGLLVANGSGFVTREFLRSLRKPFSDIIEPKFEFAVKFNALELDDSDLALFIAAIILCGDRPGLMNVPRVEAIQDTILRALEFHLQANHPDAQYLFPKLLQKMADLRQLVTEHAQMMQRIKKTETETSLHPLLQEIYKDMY

Consider `CC1=CC(=O)/C(=C(/C)O)C(=O)O1`, for which the Potency result in assay [1], in assay [3], in [4], in assay [6], in [8] and in assay [9] was “inactive” throughout. For the same compound, the Potency entry in [10], in assay [11], in assay [13], in [14], in assay [15] and in assay [16] was “inactive” each time. Moreover, the outcome in assay [2], in [5], in [7] and in assay [12] was inactive.
Consider `CC(CN)CCCN` (stereo not given), for which the Potency result in assay [1], in assay [3], in [4], in assay [6], in [8] and in assay [9] was “inactive” each time. Also, the Potency result in assay [10], in assay [11], in assay [13], in assay [14], in [15] and in assay [16] was “inactive” throughout. In assay [12], the call was inactive.
As to `O=C(O)c1cn(C2CC2)c2cc(Cl)c(F)cc2c1=O`, the Potency result in [1], in [3], in assay [8], in [10], in assay [11] and in assay [13] was “inactive” throughout. Besides, the Potency entry in assay [14], in assay [15] and in assay [16] was “inactive” each time. In addition, the outcome in assay [7] and in assay [12] was inactive.
As for `CCOc1ccc(NC(=O)CC(C)=O)cc1`, the Potency result in assay [1], in assay [3], in assay [6], in [8], in assay [9] and in [10] was “inactive” in each case. Moreover, the Potency entry in assay [11], in assay [13], in [14], in assay [15] and in assay [16] was “inactive” in each case. The compound was classed as inactive in assay [2], in assay [7] and in assay [12].
As for `O=C1CCCCCO1`, the Potency entry in assay [1], in [3], in assay [4], in assay [6], in assay [17] and in assay [8] was “inactive” each time. Also, the Potency entry in assay [9], in assay [10], in assay [11], in assay [13], in assay [14] and in assay [15] was “inactive” in each case. In assay [16], the Potency entry is “inactive”. In addition, the result in assay [7] and in [12] was inactive.
As to `CC(C)NCC(O)c1cc(O)cc(O)c1` (stereo not given), the Potency entry in assay [1], in assay [3], in [4], in assay [9], in assay [10] and in assay [11] was “inactive” each time. Moreover, the Potency entry in [13], in assay [14], in [15] and in [18] was “inactive” throughout. Further, the result in assay [7] and in assay [12] was inactive.
As to `CCOC(=O)[C@H](CCc1ccccc1)N[C@H]1CCc2ccccc2N(CC(=O)O)C1=O`, the Potency in assay [1] is 29.8 µM (active); in assay [3], 26.6 µM (active); in assay [6], 29.8 µM (active); in assay [8] it was 21.1 µM (active); in [9] it was 21.3 µM (active); in assay [11] it was 21.3 µM (active). The Potency entry in assay [10], in assay [13], in assay [14], in [15] and in assay [18] was “inactive” throughout. For the same compound, in assay [12], the call was inactive.
For the compound `O=C(O)C1CCC(C(=O)O)CC1` (stereo not given), the Potency result in assay [1], in [3], in assay [4], in assay [17], in [8] and in assay [9] was “inactive” throughout. The Potency result in [10], in assay [11], in [13], in [14] and in assay [15] was “inactive” in each case. For the same compound, the result in assay [5], in [7] and in [12] was inactive. Also, the Potency in assay [18] was 5.48 µM (active).
With `Cn1c(N)nc2nc[nH]c2c1=O`, the Potency result in assay [1], in [3], in assay [4], in assay [6], in [17] and in [8] was “inactive” in each case. Also, the Potency entry in [9], in [10], in assay [11], in assay [13] and in assay [15] was “inactive” each time. Also, the call in assay [2], in [19], in assay [20], in [5], in [7] and in [12] was inactive. Moreover, the Potency in assay [14] was 27 µM (active).
For `CC(C)c1cccc(C(C)C)c1NC(=O)NS(=O)(=O)c1cc(C(C)(C)O)co1`, the Potency result in assay [1], in assay [3], in [4], in assay [6], in assay [8] and in assay [10] was “inactive” throughout. The Potency result in [11], in [13], in assay [14] and in assay [15] was “inactive” in each case. The result in [2], in [19], in assay [20], in assay [5], in [7] and in assay [12] was inactive.
For the compound `Cc1ccc(O)c([C@H](CCN(C(C)C)C(C)C)c2ccccc2)c1`, the compound was classed as inactive in assay [2], in assay [19], in assay [7] and in [12]. Further, the Potency result in [4], in assay [6], in assay [17], in assay [10], in assay [11] and in assay [13] was “inactive” each time. In addition, the Potency entry in assay [14], in assay [15] and in assay [18] was “inactive” each time.
For `CCN(CC)C(C)CN1c2ccccc2Sc2ccccc21` (stereo not given), the Potency entry in [1], in assay [3], in assay [4], in [6], in assay [17] and in assay [8] was “inactive” throughout. In addition, the Potency entry in assay [10], in assay [11], in [13], in assay [14], in assay [15] and in assay [18] was “inactive” in each case. Further, the call in assay [19], in assay [7] and in [12] was inactive.
